Measured values: PubChem BioAssay AID504340 (NMMLSC, 2011)
Where “and” joins values, the source holds several entries; their conditions need not be identical. Equal entries are not always repeated. Unmarked numbers belong to inactive results. Calls of active or inactive are those of the source.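 The calls were made as follows: active = GFP response above 150% of the DMSO control; inconclusive = Under 70 cell events counted for a yeast strain; inactive = the rest.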

Experiment: yeast TOR pathway CIT2-GFP reporter retest – flow cytometry, third cherry pick, single plex, confirmation (AID 504340);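 also: median GFP fluorescence over all cells with no mother versus daughter split; sample signal as a ratio to the plate DMSO mean so 100% equals DMSO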
Settings: S. cerevisiae CIT2-GFP strain, 3 h, at 10 µM, active compounds read high
`COc1cccc2c(Cl)c(CCCl)c(C)nc12` gave a GFP response vs DMSO of 111%. For `CCC(C)Nc1nc(N)c([N+](=O)[O-])c(Nc2ccccc2OC)n1` (centres undefined), the GFP response vs DMSO was 114%. Work on `Cc1ccc(Nc2cc(=O)[nH]c(=O)[nH]2)cc1C` yielded a GFP response vs DMSO of 104%. In the case of `O=C(Nc1cccc(Cl)c1)ON=C1c2ccccc2-c2ccccc21`, the GFP response vs DMSO was 101%. `Nn1cnc2c(c1=O)C1(CCCCC1)Cc1ccccc1-2` showed a GFP response vs DMSO of 129%. `CCN(CC)c1ncnc2ccc(Br)cc12` showed a GFP response vs DMSO of 97.7%. `NC(=O)c1ccnc2c(O)cccc12` showed a GFP response vs DMSO of 101%. For `COCC(C)NC(=O)CCS(=O)(=O)c1nc(-c2ccc(OC)cc2)cc(C(F)(F)F)n1` (centres undefined), the GFP response vs DMSO was 103% and 92.8%. `Cc1cc(C)c(NC(=O)CC(=O)c2ccccc2)c(Cl)c1` gave a GFP response vs DMSO of 92.8%. With `CCC(=O)Nn1cnc2c(c1=O)C1(CCCCC1)Cc1ccccc1-2` the GFP response vs DMSO was 99.3%. `C=CCNc1ncnc2ccccc12` showed a GFP response vs DMSO of 103%. Molecule `N#Cc1c(N)nc(N)nc1Nc1ccc(Br)cc1` has a GFP response vs DMSO of 99.3%. In the case of `CCCOCc1ccc(O)c2ncccc12`, the GFP response vs DMSO was 104%. Molecule `COc1cccc(OCc2cc(C(=O)N3CCN(C)C(c4ccccc4)C3)no2)c1` (centres undefined) has a GFP response vs DMSO of 97.7%. With `CNc1nc(N)c([N+](=O)[O-])c(Nc2cccc(Cl)c2)n1` the GFP response vs DMSO was 480% (active). `C=CCNc1ncnc2ccc(Br)cc12` showed a GFP response vs DMSO of 101%. In the case of `COc1ccc(OC)c(N/C(C)=C/C(=O)c2ccccc2)c1`, the GFP response vs DMSO was 99.3%. `CN1CCN(C(=O)c2cc(COc3ccc(F)cc3Cl)on2)CC1c1ccccc1` (centres undefined) gave a GFP response vs DMSO of 106%. In the case of `CN(C)CCCNc1cc(O)c2ncccc2c1`, the GFP response vs DMSO was 112%. With `O=C(Nc1ccccc1Cl)ON=C1c2ccccc2-c2ccccc21` the GFP response vs DMSO was 116%. Molecule `Cc1ccc(C(=O)Nc2nc(-c3ccccn3)cs2)o1` has a GFP response vs DMSO of 99.3%. `O=C(O)c1ccc2cccnc2c1O` gave a GFP response vs DMSO of 88%. `Cc1ccc2c(Cl)cc(Cl)c(O)c2n1` showed a GFP response vs DMSO of 138%. With `COc1ccccc1-c1cc(C(F)(F)F)nc(S(=O)(=O)CCCC(=O)NC(C)C)n1` the GFP response vs DMSO was 104% and 94.5%. For `CNc1nc(N)c([N+](=O)[O-])c(Nc2ccccc2OC)n1`, the GFP response vs DMSO was 168% (active). `CNc1nc(C)c([N+](=O)[O-])c(Nc2ccc(OC)cc2)n1` gave a GFP response vs DMSO of 97.7%. With `Cc1ccc(C(=O)/C=C/Nc2cccc(O)c2)cc1` the GFP response vs DMSO was 109%. `O=C(N/N=C/c1ccccc1)c1cccc2ccccc12` showed a GFP response vs DMSO of 97.7%. `COc1ccccc1Nc1nc(NCCO)nc(N)c1[N+](=O)[O-]` showed a GFP response vs DMSO of 111%. Work on `Cc1cc(C)c2ccc(C(=O)O)nc2c1O` yielded a GFP response vs DMSO of 88%. For `O=C(O)CCCCCNc1ncnc2ccc(Br)cc12`, the GFP response vs DMSO was 106%. `COc1ccccc1-c1cc(C(F)(F)F)nc(S(=O)(=O)CCCC(=O)O)n1` showed a GFP response vs DMSO of 111%. In the case of `Cc1ccc2c(Cl)cc(Cl)c(OCC(=O)O)c2n1`, the GFP response vs DMSO was 109%. Molecule `COC(=O)c1cc(=O)c2cccc(OC)c2[nH]1` has a GFP response vs DMSO of 101%. `COc1ccc(OC)c(Nc2nc(NCCC(C)C)nc(N)c2[N+](=O)[O-])c1` gave a GFP response vs DMSO of 103%. In the case of `C/C(=C\C(=O)c1ccccc1)Nc1cccc(O)c1`, the GFP response vs DMSO was 99.3%. Molecule `CCCC(=O)Nn1cnc2c(c1=O)C1(CCCCC1)Cc1ccccc1-2` has a GFP response vs DMSO of 94.5%. Work on `CC1=CN2C(=N)/C(=C/c3ccco3)C(=O)N=C2S1` yielded a GFP response vs DMSO of 112%. Work on `COc1ccc(OC)c2c(C)cc(C)nc12` yielded a GFP response vs DMSO of 99.3%.
